Data: PubChem BioAssay (EPA / NIEHS)
Results filed as inconclusive are left out. Activity calls are given as the source filed them. How the source made its calls, unless noted: active means hit-call score of the fitted dose curve at least 0.9, where 1 is the maximum; inconclusive means response in the unintended direction; inactive means score below 0.9.

What was measured:
[1] = ATG_TAL_CIS: Attagene CIS-FACTORIAL HepG2 Assay for human TAL Basal Promoter (AID 2282966; active means hit-call score of the fitted dose curve at least 0.9, where 1 is the maximum; inactive means score below 0.9;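 further: background control endpoint measuring basal TAL promoter reporter mRNA not a specific factor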); settings: HepG2 Attagene cis-factorial TAL promoter reporter; actives raise or lower the signal
Method in brief: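 Human hepatoma HepG2 cells, transfected with promoter-regulated reporter units, were treated 24 h. Reporter transcript levels, measured through RT-PCR and capillary electrophoresis, were fitted for gain or loss relative to DMSO.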

[2] = ATG_TGFb_CIS: Attagene CIS-FACTORIAL HepG2 Assay for human Transforming Growth Factor (TGF) (AID 2282967; active means hit-call score of the fitted dose curve at least 0.9, where 1 is the maximum; inactive means score below 0.9); settings: HepG2 Attagene CIS TGFb reporter, mRNA transcription; actives raise or lower the signal
Method in brief: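 Multiplexed cis-reporter HepG2 system, 24 h treatment; mRNA induction read by fluorescence after RT-PCR and CE; DMSO negative control, bidirectional curve fitting.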

[3] = ATG_VDRE_CIS: Attagene CIS-FACTORIAL HepG2 Assay for human Vitamin D Receptor Element (VDRE) (AID 2282968; active means hit-call score of the fitted dose curve at least 0.9, where 1 is the maximum; inactive means score below 0.9); settings: HepG2 VDRE cis-reporter transcription, actives raise or lower the signal
Method in brief: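 Transfected HepG2 reporter cells, chemical treatment 24 h. RNA isolated, cDNA amplified with reporter-specific primers, products analysed by capillary electrophoresis. Endpoint fitted in both directions versus DMSO.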

[4] = biological target: X-box-binding protein 1 (Homo sapiens) (UniProt P17861); test: ATG_Xbp1_CIS: Attagene CIS-FACTORIAL HepG2 Assay for human X-box Binding Protein 1 (XBP1) (AID 2282972; active means hit-call score of the fitted dose curve at least 0.9, where 1 is the maximum; inactive means score below 0.9); settings: HepG2 XBP1 cis-element reporter, Attagene multiplex; actives raise or lower the signal
Method in brief: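 Multiplexed cis-reporter readout in transfected HepG2 liver cells. Exposure lasted 24 hours. Activity in either direction was fitted against DMSO as negative control and baseline.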

[5] = ATG_GAL4_TRANS: Attagene TRANS-FACTORIAL HepG2 Assay for GAL4 (Internal Marker) (AID 2282976); settings: HepG2 Attagene TRANS GAL4 internal marker reporter
Method in brief: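 Liver HepG2 line bearing multiplexed GAL4-UAS reporter constructs; 24 h chemical treatment. Transcripts were quantified as fluorescent fragments on capillary electrophoresis after RT-PCR and HpaI cut, with activity fitted upward from DMSO.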

[6] = biological target: Glucocorticoid receptor (Homo sapiens) (UniProt P04150); test: ATG_GR_TRANS: Attagene TRANS-FACTORIAL HepG2 Assay for human Glucocorticoid Receptor (GR) (AID 2282978); settings: HepG2 Attagene TRANS GR reporter, mRNA transcription;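 further: activators score as hits since higher reporter transcript over DMSO is fitted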
Method in brief: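 Readout is reporter transcript from a chimeric GR-Gal4 acting on GAL4-UAS in transfected human HepG2 liver cells after 24 h exposure, quantified by RT-PCR and capillary electrophoresis. Activation fitted upward against DMSO.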

[7] = biological target: Bile acid receptor (Homo sapiens) (UniProt Q96RI1); test: ATG_FXR_TRANS: Attagene TRANS-FACTORIAL HepG2 Assay for Farnesoid X Receptor (FXR) (AID 2282979); settings: HepG2 Attagene TRANS FXR-GAL4 reporter transcription;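 further: hits raise reporter mRNA above DMSO so AC50 marks FXR activation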
Method in brief: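 After 24 h chemical treatment of transfected HepG2 cells, GAL4-UAS reporter transcripts driven by an exogenous FXR-GAL4 fusion were measured by RT-PCR and capillary electrophoresis. Increases over DMSO were fitted.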

[8] = biological target: Oxysterols receptor LXR-alpha (Homo sapiens) (UniProt Q13133); test: ATG_LXRa_TRANS: Attagene TRANS-FACTORIAL HepG2 Assay for human Liver X Receptor alpha (LXRa) (AID 2282980); settings: HepG2 Attagene TRANS reporter, LXRa transactivation
Method in brief: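 In this multiplexed TRANS system, compounds act on HepG2 cells carrying GAL4-UAS reporter units and a receptor-GAL4 fusion for 24 h. Induced reporter RNA is amplified, fluorescently labelled and sized by capillary electrophoresis, with DMSO as baseline.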

[9] = biological target: Oxysterols receptor LXR-beta (Homo sapiens) (UniProt P55055); test: ATG_LXRb_TRANS: Attagene TRANS-FACTORIAL HepG2 Assay for human Liver X Receptor beta (LXRb) (AID 2282981); settings: HepG2 Attagene TRANS GAL4-LXRb reporter, mRNA
Method in brief: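 Liver-derived HepG2 cells transfected with Gal4-responsive reporters were dosed for 24 h. Activation was scored as rise in reporter mRNA, by RT-PCR and capillary electrophoresis, above DMSO baseline.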

[10] = ATG_M_06_TRANS: Attagene TRANS-FACTORIAL HepG2 Assay for M06 Transcription Factor (Internal Marker) (AID 2282983); settings: HepG2 Attagene TRANS M06 internal marker reporter
Method in brief: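 Multi-reporter-transfected HepG2, 24 h treatment; reporter transcripts quantified via RT-PCR, primer-extension labelling and CE. DMSO-normalized gain-of-signal fit.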

[11] = ATG_M_32_TRANS: Attagene TRANS-FACTORIAL HepG2 Assay for M32 Transcription Factor (Internal Marker) (AID 2282984); settings: HepG2 Attagene TRANS M32 internal marker reporter
Method in brief: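 Fluorescence-detected mRNA induction, HepG2 liver cells, 24 h after dosing. Multiple GAL4-UAS reporter units introduced by transient transfection; background-control endpoint analysed for gain of signal against DMSO.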

[12] = biological target: Nuclear receptor subfamily 4 group A member 2 (Homo sapiens) (UniProt P43354); test: ATG_NURR1_TRANS: Attagene TRANS-FACTORIAL HepG2 Assay for human Nuclear Receptor Related Protein 1 (NURR1) (AID 2282985); settings: HepG2 Attagene TRANS reporter, mRNA readout
Method in brief: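 Chimeric NR-Gal4 proteins were expressed in human HepG2 cells bearing GAL4-UAS reporter units, and induced reporter mRNA was quantified 24 h post-dosing by RT-PCR and capillary electrophoresis.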

[13] = biological target: Transcriptional activator Myb (Homo sapiens) (UniProt P10242); test: ATG_Myb_CIS: Attagene CIS-FACTORIAL HepG2 Assay for human Myeloblastosis (Myb) Proto-Oncogene Transcription Factor (AID 2282986; active means hit-call score of the fitted dose curve at least 0.9, where 1 is the maximum; inactive means score below 0.9); settings: HepG2 Attagene CIS-FACTORIAL Myb reporter transcription; actives raise or lower the signal
Method in brief: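 Reporter mRNA is quantified by RT-PCR and capillary electrophoresis 24 h after dosing HepG2 cells transfected with cis-regulated reporter units, which track endogenous transcription factor activity. Gain and loss of signal are fitted versus DMSO baseline.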

[14] = biological target: Nuclear respiratory factor 1 (Homo sapiens) (UniProt Q16656); test: ATG_NRF1_CIS: Attagene CIS-FACTORIAL HepG2 Assay for human Nuclear Respiratory Factor 1 (NRF1) Orphan Gene (AID 2282987; active means hit-call score of the fitted dose curve at least 0.9, where 1 is the maximum; inactive means score below 0.9); settings: HepG2 NRF1 cis-element reporter, Attagene multiplex; actives raise or lower the signal
Method in brief: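 Endogenous NRF1-driven reporter transcription in transfected HepG2 cells after 24 h treatment. Readout: RT-PCR products, 6-FAM labelled and resolved by capillary electrophoresis; changes fitted both directions relative to DMSO.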

[15] = ATG_M_19_TRANS: Attagene TRANS-FACTORIAL HepG2 Assay for M19 Transcription Factor (Internal Marker) (AID 2282974); settings: HepG2 Attagene TRANS-FACTORIAL M19 internal marker reporter
Method in brief: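 Background-control readout: after 24 h chemical exposure of transfected HepG2 carrying GAL4-driven reporter units, RNA was reverse-transcribed, amplified, fluorescently labeled and sized by capillary electrophoresis; gain-of-signal fit against DMSO.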

[16] = biological target: Hepatocyte nuclear factor 4-alpha (Homo sapiens) (UniProt P41235); test: ATG_HNF4a_TRANS: Attagene TRANS-FACTORIAL HepG2 Assay for human Hepatocyte Nuclear Factor 4 alpha (HNF4a) (AID 2282982); settings: HepG2 HNF4a transactivation reporter, mRNA readout
Method in brief: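 Using HepG2 liver cells transfected with GAL4-UAS reporter units, chemical-induced mRNA increases were assessed after 24 hours. Fluorescent RT-PCR fragments were separated by capillary electrophoresis and compared with DMSO negative controls.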

Measured: AC50

X-box-binding protein 1 (Homo sapiens), sequence (P17861 whole entry, looked up): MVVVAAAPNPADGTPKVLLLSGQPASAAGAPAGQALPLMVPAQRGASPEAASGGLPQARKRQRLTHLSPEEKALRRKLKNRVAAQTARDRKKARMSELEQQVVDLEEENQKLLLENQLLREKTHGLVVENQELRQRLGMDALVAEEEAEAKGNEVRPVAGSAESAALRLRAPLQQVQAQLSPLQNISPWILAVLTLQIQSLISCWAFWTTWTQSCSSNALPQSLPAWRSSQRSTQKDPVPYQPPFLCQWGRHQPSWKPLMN
Nuclear respiratory factor 1 (Homo sapiens), sequence (Q16656 whole entry, looked up): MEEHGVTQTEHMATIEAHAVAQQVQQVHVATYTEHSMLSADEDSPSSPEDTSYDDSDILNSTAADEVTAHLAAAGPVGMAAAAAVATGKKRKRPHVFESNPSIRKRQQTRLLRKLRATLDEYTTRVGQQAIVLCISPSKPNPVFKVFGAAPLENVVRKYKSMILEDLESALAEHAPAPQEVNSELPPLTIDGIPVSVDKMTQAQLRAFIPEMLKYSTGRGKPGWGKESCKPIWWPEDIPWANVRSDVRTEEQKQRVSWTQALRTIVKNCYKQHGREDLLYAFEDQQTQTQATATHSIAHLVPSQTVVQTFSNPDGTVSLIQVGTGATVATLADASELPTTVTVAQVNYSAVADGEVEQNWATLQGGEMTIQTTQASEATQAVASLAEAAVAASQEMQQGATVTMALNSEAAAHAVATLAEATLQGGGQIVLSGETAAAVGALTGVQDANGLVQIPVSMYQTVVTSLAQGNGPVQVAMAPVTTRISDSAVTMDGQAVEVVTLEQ
Oxysterols receptor LXR-alpha (Homo sapiens), sequence (Q13133 whole entry, looked up, the tested form may be a part): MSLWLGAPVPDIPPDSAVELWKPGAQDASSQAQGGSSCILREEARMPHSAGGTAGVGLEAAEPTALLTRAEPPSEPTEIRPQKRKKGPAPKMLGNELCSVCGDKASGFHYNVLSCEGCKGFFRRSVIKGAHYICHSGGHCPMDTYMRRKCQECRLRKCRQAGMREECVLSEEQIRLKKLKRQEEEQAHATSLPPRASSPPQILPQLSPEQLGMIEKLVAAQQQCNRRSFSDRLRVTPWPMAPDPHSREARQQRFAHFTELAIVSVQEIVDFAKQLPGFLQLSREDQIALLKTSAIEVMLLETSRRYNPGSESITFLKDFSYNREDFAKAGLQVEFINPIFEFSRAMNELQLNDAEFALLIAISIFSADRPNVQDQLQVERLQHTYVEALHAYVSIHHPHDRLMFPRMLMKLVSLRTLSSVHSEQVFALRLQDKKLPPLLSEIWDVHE
Oxysterols receptor LXR-beta (Homo sapiens), sequence (P55055 whole entry, looked up, the tested form may be a part): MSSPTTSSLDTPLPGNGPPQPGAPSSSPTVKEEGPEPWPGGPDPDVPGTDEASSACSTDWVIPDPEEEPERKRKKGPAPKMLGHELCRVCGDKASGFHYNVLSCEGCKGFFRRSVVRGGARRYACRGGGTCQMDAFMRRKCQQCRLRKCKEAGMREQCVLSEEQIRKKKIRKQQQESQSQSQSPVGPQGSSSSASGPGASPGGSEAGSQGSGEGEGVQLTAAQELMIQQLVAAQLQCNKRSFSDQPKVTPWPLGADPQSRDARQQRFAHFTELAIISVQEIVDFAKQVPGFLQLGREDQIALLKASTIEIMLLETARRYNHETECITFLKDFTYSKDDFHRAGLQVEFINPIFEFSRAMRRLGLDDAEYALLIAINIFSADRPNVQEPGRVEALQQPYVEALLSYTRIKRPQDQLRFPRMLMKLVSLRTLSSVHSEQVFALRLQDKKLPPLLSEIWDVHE
Transcriptional activator Myb (Homo sapiens), sequence (P10242 whole entry, looked up): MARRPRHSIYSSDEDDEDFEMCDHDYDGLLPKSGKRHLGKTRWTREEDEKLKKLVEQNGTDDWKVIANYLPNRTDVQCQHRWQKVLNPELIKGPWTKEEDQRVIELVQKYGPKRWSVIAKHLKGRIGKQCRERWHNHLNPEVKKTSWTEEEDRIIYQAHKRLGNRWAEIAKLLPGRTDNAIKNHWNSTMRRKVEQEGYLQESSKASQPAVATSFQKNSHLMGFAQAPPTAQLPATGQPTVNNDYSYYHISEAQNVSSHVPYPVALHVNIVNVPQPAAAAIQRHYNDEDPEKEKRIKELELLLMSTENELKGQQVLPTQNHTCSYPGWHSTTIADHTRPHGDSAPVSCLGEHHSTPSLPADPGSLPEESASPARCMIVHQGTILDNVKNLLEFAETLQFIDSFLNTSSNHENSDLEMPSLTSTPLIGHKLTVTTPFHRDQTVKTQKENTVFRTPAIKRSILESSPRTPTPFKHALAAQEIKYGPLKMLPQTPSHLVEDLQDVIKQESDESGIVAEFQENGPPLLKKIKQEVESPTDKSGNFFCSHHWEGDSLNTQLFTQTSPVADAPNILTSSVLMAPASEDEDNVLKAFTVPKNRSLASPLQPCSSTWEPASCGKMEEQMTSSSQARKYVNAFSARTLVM
Nuclear receptor subfamily 4 group A member 2 (Homo sapiens), sequence (P43354 whole entry, looked up, the tested form may be a part): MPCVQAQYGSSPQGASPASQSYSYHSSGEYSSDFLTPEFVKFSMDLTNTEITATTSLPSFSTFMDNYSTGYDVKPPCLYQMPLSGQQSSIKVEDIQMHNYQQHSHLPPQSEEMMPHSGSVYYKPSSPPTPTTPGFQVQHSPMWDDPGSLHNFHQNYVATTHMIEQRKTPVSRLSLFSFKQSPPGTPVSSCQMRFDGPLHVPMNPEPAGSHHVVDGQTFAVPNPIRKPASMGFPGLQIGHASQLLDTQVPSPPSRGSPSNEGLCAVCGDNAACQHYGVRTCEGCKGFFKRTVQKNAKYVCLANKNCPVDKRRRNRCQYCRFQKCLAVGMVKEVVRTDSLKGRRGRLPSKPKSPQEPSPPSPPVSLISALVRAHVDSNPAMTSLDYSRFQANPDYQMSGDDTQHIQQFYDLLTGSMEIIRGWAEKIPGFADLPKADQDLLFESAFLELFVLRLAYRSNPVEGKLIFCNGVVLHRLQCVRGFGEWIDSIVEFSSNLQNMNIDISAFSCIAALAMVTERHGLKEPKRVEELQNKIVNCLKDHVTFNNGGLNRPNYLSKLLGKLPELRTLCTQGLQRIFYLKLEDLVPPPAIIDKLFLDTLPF
Hepatocyte nuclear factor 4-alpha (Homo sapiens), sequence (P41235 whole entry, looked up, the tested form may be a part): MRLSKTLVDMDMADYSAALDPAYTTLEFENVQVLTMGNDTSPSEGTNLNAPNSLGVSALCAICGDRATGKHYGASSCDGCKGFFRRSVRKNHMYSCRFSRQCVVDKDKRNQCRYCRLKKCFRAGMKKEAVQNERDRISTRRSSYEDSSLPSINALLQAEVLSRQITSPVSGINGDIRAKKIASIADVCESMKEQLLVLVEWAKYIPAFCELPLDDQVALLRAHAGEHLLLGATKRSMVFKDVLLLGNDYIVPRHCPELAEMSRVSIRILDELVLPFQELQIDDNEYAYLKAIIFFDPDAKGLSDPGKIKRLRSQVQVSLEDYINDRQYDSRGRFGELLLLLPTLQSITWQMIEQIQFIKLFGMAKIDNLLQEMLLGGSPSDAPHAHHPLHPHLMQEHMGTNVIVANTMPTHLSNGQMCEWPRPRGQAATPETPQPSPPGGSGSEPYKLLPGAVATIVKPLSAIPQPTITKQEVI
Bile acid receptor (Homo sapiens), sequence (Q96RI1 whole entry, looked up, the tested form may be a part): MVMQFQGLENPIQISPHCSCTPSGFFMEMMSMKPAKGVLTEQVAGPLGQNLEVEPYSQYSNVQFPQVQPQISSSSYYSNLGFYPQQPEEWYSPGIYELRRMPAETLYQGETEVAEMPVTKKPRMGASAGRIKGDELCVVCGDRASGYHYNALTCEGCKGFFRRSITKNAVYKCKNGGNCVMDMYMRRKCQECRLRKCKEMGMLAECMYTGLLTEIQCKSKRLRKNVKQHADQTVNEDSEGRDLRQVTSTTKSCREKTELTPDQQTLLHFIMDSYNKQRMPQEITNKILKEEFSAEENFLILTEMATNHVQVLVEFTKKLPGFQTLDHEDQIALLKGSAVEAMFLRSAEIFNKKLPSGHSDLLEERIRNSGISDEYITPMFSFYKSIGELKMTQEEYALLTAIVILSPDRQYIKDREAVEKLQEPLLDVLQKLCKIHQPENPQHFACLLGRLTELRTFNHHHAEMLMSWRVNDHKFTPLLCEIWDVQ
Glucocorticoid receptor (Homo sapiens), sequence (P04150 whole entry, looked up, the tested form may be a part): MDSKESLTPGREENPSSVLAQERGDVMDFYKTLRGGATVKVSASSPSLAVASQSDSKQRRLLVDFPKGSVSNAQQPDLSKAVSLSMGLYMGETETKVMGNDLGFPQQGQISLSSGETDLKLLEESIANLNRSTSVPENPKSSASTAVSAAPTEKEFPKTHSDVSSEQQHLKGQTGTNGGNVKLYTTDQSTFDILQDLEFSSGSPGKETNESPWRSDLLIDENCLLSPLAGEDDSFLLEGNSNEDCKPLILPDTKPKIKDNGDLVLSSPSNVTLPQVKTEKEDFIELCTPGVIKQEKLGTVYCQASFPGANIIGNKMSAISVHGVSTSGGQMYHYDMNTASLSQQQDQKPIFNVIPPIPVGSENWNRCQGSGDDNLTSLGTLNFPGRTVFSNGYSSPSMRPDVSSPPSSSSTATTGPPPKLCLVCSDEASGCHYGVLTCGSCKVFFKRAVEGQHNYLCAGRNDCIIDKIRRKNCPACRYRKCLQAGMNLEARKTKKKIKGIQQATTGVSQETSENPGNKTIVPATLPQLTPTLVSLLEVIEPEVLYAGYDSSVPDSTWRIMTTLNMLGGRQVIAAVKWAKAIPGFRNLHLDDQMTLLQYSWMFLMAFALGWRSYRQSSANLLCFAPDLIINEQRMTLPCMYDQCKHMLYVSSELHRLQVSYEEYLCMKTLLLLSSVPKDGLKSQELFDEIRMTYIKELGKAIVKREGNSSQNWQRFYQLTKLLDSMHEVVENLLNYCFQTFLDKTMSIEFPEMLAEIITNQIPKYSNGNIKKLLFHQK

CC1C2CC(CC2C2CCCC(O)C2)C1(C)C (configuration not stated)
inactive: [1] | [2] | [3] | [4] | [5] | [6] | [10] | [11] | [12] | [13] | [14]
active: [7] 58.4 µM | [8] 33.4 µM | [9] 62.5 µM

OCc1cccc(Oc2ccccc2)c1
inactive: [1] | [2] | [3] | [4] | [15] | [5] | [7] | [8] | [9] | [16] | [10] | [11] | [13] | [14]

COS(=O)(=O)O
inactive: [1] | [2] | [3] | [4] | [15] | [5] | [7] | [8] | [9] | [16] | [10] | [13] | [14]

CCC1(C)NC(=O)NC1=O (configuration not stated)
inactive: [1] | [2] | [3] | [4] | [15] | [5] | [7] | [8] | [9] | [10] | [13] | [14]

COC(=O)c1ccc(C)cc1C1=NC(C)(C(C)C)C(=O)N1 (configuration not stated) (tested in a mixture with another compound)
inactive: [1] | [2] | [4] | [15] | [8] | [12] | [13] | [14]
active: [3] 26.8 µM

CS(C)=O
inactive: [1] | [2] | [3] | [4] | [15] | [6] | [16] | [13] | [14]

CC=Cc1ccc(OC)c(OC)c1
inactive: [1] | [2] | [3] | [4] | [15] | [7] | [8] | [16] | [11] | [12] | [13] | [14]

NCc1ccco1
inactive: [1] | [2] | [3] | [4] | [15] | [5] | [7] | [16] | [11] | [13] | [14]

c1ccc2[nH]cnc2c1
inactive: [1] | [2] | [3] | [4] | [15] | [5] | [7] | [8] | [16] | [11] | [12] | [13] | [14]

CS(=O)(=O)OCCCCOS(C)(=O)=O
inactive: [1] | [2] | [3] | [4] | [15] | [10] | [11] | [13]

CCOC(=O)CCc1ccccc1
inactive: [1] | [2] | [3] | [4] | [15] | [5] | [7] | [9] | [11] | [12] | [13] | [14]
